An excerpt weighted towards active compounds, which were near 11% of everything screened.
HP1b chromo inh: inhibitors of HP1-beta chromodomain binding to methylated histone tails; Potency, µM (doses to about 114 µM), for the others: top-dose activity change, negative = inhibition, hits mostly inhibitors; P83916; AID 540317; 0.56% of 390,000 active; AlphaScreen HP1-beta / biotin-H3K9me3 peptide binding; note: nearly all actives have a fitted effect of over 70% in size
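HP1-beta protein (50 nM final) preincubated 30 min at room temperature with biotinylated H3(1-18)K9me3 peptide (50 nM) in PBS pH 7.4, 0.01% Tween-20, then compound added for 30 min. AlphaScreen streptavidin donor/nickel chelate acceptor beads (10 ug/mL final), 30 min dark, luminescence read.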
JMJD2A Tudor: JMJD2A Tudor domain (human) inhibition. 4.4% of 390,000 active. AID 504339. Potency, µM (doses to about 114 µM), for inactives: at the top dose activity change, negative = inhibition, usual class: inhibitors. AlphaScreen JMJD2A-Tudor / H3K4me3 peptide binding. O75164; note: % is set by controls: 0 for no effect and ±100 for the full control effect; nearly all actives have a fitted effect of over 50% in size
L3MBTL1 inh: inhibitors of human L3MBTL1 | Q9Y468 | AlphaScreen L3MBTL1–H3K9me1 peptide binding | Potency, µM (series often up to 57.1 µM), for inactives: top-dose activity, negative = inhibition, most hits filed as inhibitors | 0.66% of 230,000 active | AID 485360; note: % is set by controls: 0 for no effect and ±100 for the full control effect; nearly all actives have a fitted effect of over 60% in size
Target sequence (Q9Y468 whole entry, looked up): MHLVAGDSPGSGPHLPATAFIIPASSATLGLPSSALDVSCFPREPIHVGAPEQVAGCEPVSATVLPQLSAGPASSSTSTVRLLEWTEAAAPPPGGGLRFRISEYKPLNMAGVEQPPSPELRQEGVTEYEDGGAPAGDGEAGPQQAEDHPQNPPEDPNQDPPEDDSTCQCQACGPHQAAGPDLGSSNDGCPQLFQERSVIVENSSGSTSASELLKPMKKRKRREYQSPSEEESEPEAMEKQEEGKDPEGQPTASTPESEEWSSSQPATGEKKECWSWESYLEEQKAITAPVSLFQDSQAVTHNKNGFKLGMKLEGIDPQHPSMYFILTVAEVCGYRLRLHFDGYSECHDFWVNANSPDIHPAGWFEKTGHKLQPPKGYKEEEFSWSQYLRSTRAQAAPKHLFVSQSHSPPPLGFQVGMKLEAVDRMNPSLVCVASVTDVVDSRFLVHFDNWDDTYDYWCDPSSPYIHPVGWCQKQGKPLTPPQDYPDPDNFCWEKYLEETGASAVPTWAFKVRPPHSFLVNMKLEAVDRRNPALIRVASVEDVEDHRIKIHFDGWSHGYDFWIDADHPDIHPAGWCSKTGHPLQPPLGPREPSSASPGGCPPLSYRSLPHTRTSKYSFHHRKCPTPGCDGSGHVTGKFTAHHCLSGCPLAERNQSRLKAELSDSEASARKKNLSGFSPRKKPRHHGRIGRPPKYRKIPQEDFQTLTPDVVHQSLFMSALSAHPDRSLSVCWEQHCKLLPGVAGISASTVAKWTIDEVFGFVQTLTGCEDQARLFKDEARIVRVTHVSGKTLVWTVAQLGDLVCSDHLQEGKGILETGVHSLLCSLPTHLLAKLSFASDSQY
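First, the protein-peptide complex forms for 30 min at room temperature (L3MBTL1 50 nM, biotinylated H3K9me1 peptide 75 nM). Next, compounds are pin-transferred and incubated 30 min. Finally, AlphaScreen beads are added and read after 30 min.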
G9a inh: inhibitors of human histone lysine methyltransferase G9a. Q96KQ7. G9a H3K9 monomethylation, AlphaScreen, 2 h. Potency, µM (highest dose often 102 µM), inactives show at the highest dose activity, negative = inhibition, hits mostly inhibitors. 8.8% of 350,000 active. AID 504332; note: % is set by controls: 0 for no effect and ±100 for the full control effect; nearly all actives have a fitted effect of over 75% in size
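Methyltransferase reactions run at room temperature for 2 h (20 nM enzyme, 500 nM biotin-H3K9 peptide, 20 uM SAM) after a 15 min compound preincubation; product detected by AlphaScreen beads and anti-H3K9me1 antibody.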
BAZ2B inh: blocks human BAZ2B; AlphaScreen BAZ2B-H3K14Ac peptide displacement; 4.4% of 360,000 active; Q9UIF8; Potency, µM (top dose mostly 114 µM), inactives show at the highest dose activity change, negative = inhibition, most hits filed as inhibitors; note: % is set by controls: 0 for no effect and ±100 for the full control effect; nearly all actives have a fitted effect of over 60% in size
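Complex of BAZ2B and biotin-H3K14Ac (50 nM apiece) forms over 30 min at RT, then faces library compounds up to 110 uM for another 30 min; AlphaScreen beads added, 20 min dark incubation, luminescence read.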
The depositor's hits bear a star; [ ] = another dose, or the depositor's remark. Calls come from the whole dose curve; as a rule, active = well fitted inhibition curve with a large enough effect; inconclusive = small, poorly fitted or top-dose-only effect; inactive = no such curve, though single readings can be large or run the other way. Potency is the fitted concentration of half-maximal effect.

`O=C(Cc1ccccc1)Nc1nc(=O)c2ccccc2s1` gave HP1b chromo inh 51%, JMJD2A Tudor 12%[11.4 µM], L3MBTL1 inh -4%, G9a inh 25µM* and BAZ2B inh -24%[57.1 µM].
`Nc1sccc1C(=O)c1ccccc1` gave HP1b chromo inh -15%, JMJD2A Tudor -36%, L3MBTL1 inh -6%, G9a inh 45µM* and BAZ2B inh -9%.
CN(C)Cc1nc2c([nH]1)c(=O)n(C)c(=O)n2C was read as HP1b chromo inh 24%, JMJD2A Tudor 3.5µM*, L3MBTL1 inh 4%, G9a inh inconclusive and BAZ2B inh -4%.
For COc1cccc(CNC(=O)c2ccc(N3CCOCC3)c([N+](=O)[O-])c2)c1 the results were HP1b chromo inh -2%, JMJD2A Tudor -13%, G9a inh -7% and BAZ2B inh -23%.
Screening NC(=O)N/N=C/c1c(Sc2nnnn2-c2ccccc2)nc2ccccn2c1=O returned HP1b chromo inh 44%, JMJD2A Tudor -1%, L3MBTL1 inh -1%, G9a inh 50µM* and BAZ2B inh 2%.
Screening CC(C)NC(=O)C(=O)NCCc1ccc(Cl)cc1 returned HP1b chromo inh 8%, JMJD2A Tudor -20%, G9a inh 1.1µM* and BAZ2B inh 7%.
For Cc1ccc(C2=NN(C(=O)CNCCO)C(c3cccs3)C2)cc1 (stereo unspecified) the results were HP1b chromo inh 57%, JMJD2A Tudor 12%, G9a inh -7% and BAZ2B inh -27%.
`COc1ccc(Cc2nnc(NC(=O)C3CCCO3)s2)cc1` (stereo unspecified) gave HP1b chromo inh 27%, JMJD2A Tudor -5%, L3MBTL1 inh 1%, G9a inh inconclusive and BAZ2B inh -37%.
For CCOC(=O)c1cc(-c2ccc(F)cc2)n(CCC(=O)Nc2ccccc2OC)c1C the results were HP1b chromo inh -13%, JMJD2A Tudor inconclusive, G9a inh -43%[59 µM] and BAZ2B inh -32%.
For N[C@@H](Cc1cc(I)c(Oc2ccc(O)cc2)c(I)c1)C(=O)O the results were G9a inh 25%[59 µM].
Screening CN(C)c1ccc(C(CNS(=O)(=O)c2ccc(Cl)cc2)N2CCCC2)cc1 (stereo unspecified) returned HP1b chromo inh inconclusive, JMJD2A Tudor 50µM*, G9a inh inconclusive and BAZ2B inh 32µM*.
CC(=O)c1ccc(N2CCN(c3ccc(S(=O)(=O)NCCN(C)C)cc3[N+](=O)[O-])CC2)cc1 was read as HP1b chromo inh 32%, JMJD2A Tudor -7% and BAZ2B inh inconclusive.
Screening CCCCOC(=O)c1ccc(NC(=O)c2cc3c(=O)n4cccc(C)c4nc3n2C)cc1 returned HP1b chromo inh 41%, JMJD2A Tudor -6%, G9a inh -33%[59 µM] and BAZ2B inh 2%.
Screening CCC(Sc1nnc(-c2ccc(C)c(Cl)c2)n1CC)C(=O)Nc1nccs1 (stereo unspecified) returned HP1b chromo inh 41%, JMJD2A Tudor 89µM*, L3MBTL1 inh -1%, G9a inh inconclusive and BAZ2B inh 3%.
For CC(C)COc1ccc(C(=O)N2CCCCC2CCN2CCCCC2)cc1 (stereo unspecified) the results were HP1b chromo inh 6%, JMJD2A Tudor -19%, G9a inh -5%[59 µM] and BAZ2B inh -1%.
`CCn1c(SCC(=O)Nc2nccs2)nnc1-c1ccc(S(=O)(=O)N2CCCCCC2)cc1` gave HP1b chromo inh 39%, JMJD2A Tudor -12%, G9a inh -44%[59 µM] and BAZ2B inh -2%.
For CCCCn1nc(NC(=O)c2cccc(Cl)c2)c2cc3ccc(C)cc3nc21 the results were HP1b chromo inh 31%, JMJD2A Tudor -8%, G9a inh 1%[59 µM] and BAZ2B inh 2%.
Cc1cc(C)c2c(N=NN3CCOCC3)[nH]nc2n1 was read as HP1b chromo inh 28%, JMJD2A Tudor 23%, L3MBTL1 inh 5%, G9a inh 8.9µM* and BAZ2B inh -3%.
For CC(C)(C)OC(=O)N1CCC(c2c(C(=O)N3CCN(c4ccc(Cl)cc4)CC3)cnn2-c2ccc(F)cc2F)CC1 the results were HP1b chromo inh 5%, JMJD2A Tudor inconclusive, G9a inh -41%[59 µM] and BAZ2B inh -3%[57.1 µM].
Screening S=C(NC1CCCC1)N1CCN(c2ccccn2)CC1 returned HP1b chromo inh 10%, JMJD2A Tudor -20%, L3MBTL1 inh 3%, G9a inh 3% and BAZ2B inh 4%.
For CSc1ncc(C(=O)N2CCN(c3cc(C)ccc3C)CC2)c(C)n1 the results were HP1b chromo inh 22%, JMJD2A Tudor -17%, G9a inh -7%[59 µM] and BAZ2B inh -3%.
`COC(=O)C1=COC(C)C2CN3CCc4c([nH]c5ccccc45)C3CC12` (stereo unspecified) gave HP1b chromo inh -1%, JMJD2A Tudor inconclusive, L3MBTL1 inh -2%, G9a inh 45µM* and BAZ2B inh inconclusive.
For c1cncc(-c2nc(NCc3ccco3)c3ccccc3n2)c1 the results were HP1b chromo inh 32%, JMJD2A Tudor -30%, L3MBTL1 inh -3%, G9a inh inconclusive and BAZ2B inh inconclusive.
For CN1CCN(S(=O)(=O)c2cccc(C(=O)Oc3ccc(C(C)(C)C)cc3)c2)CC1 the results were HP1b chromo inh -9%, JMJD2A Tudor inconclusive, L3MBTL1 inh -5%, G9a inh 50µM* and BAZ2B inh inconclusive.
`CC(C)Oc1cccc(-c2cc(C(=O)NC(=S)N(C)c3ccccc3C(=O)O)c3ccccc3n2)c1` gave HP1b chromo inh inconclusive, JMJD2A Tudor -27%, L3MBTL1 inh 10%, G9a inh 22µM* and BAZ2B inh -37%.
Screening CC(=O)NCC(=O)OC(C)C(=O)Nc1ccc(C(C)=O)cc1 (stereo unspecified) returned HP1b chromo inh 57%, JMJD2A Tudor -20%[57.1 µM], L3MBTL1 inh -2%, G9a inh 20%[59 µM] and BAZ2B inh -3%.
Screening O=C(CSc1ccc2nnc(-c3ccc(Cl)cc3)n2n1)N1CCCC1 returned HP1b chromo inh 37%, JMJD2A Tudor -23%, L3MBTL1 inh 3%, G9a inh 35µM* and BAZ2B inh 10%.
For CC(C)(C)c1cc[n+](/C(C(=S)NC2CC2)=C(/[O-])c2ccc(Cl)s2)cc1 the results were HP1b chromo inh -18%, JMJD2A Tudor -32%, G9a inh 10µM* and BAZ2B inh 0%.
Screening CCC(=O)N[C@@H]1CC(C(C)(C)NC(=O)CC)CC=C1C (stereo partly specified) returned HP1b chromo inh -12%, JMJD2A Tudor 50µM*, L3MBTL1 inh -2%, G9a inh -41% and BAZ2B inh -2%.
For S=c1[nH]nc(-c2cccs2)n1/N=C/c1c(Cl)cccc1Cl the results were HP1b chromo inh -24%, JMJD2A Tudor inconclusive, L3MBTL1 inh -5%, G9a inh 1.3µM* and BAZ2B inh -34%.
For CCc1cccc(C)c1NC(=O)c1cc(C)nc2c1c(C)nn2-c1cccc(Cl)c1C the results were HP1b chromo inh 27%, JMJD2A Tudor 3%, G9a inh -4%[59 µM] and BAZ2B inh 7%[57.1 µM].
`COc1cccc(NC(=O)c2oc3ccccc3c2NC(=O)c2ccc(OC(C)C)cc2)c1` gave HP1b chromo inh 28%, JMJD2A Tudor -16%, G9a inh -19%[59 µM] and BAZ2B inh -12%.

Source: PubChem BioAssay
